Assay results: PubChem BioAssay (Tox21)
Records with an inconclusive call do not appear. Calls of active or inactive are those of the source. Unless noted, the call rests on the fitted dose curve; in most records, active means well fitted curve in the direction sought with a large enough effect in the repeat runs; inconclusive means weak or mixed curves; inactive means no such curve, though single readings can be large; an effect the other way counts as inactive or inconclusive.

How the values were obtained:
[1] = qHTS assay to identify small molecule antagonists of the estrogen related receptor (ERR) signaling pathway from Tox21 library - cell viability counter screen (AID 1224834); further: nearly all actives have a fitted effect of over 30% in size
Summary of the method: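 Counter screen run in ERR cells (2,000 cells/well): cells pre-incubated 6 h, then treated with compounds for 17.5 h at 37 C. Fluorescence was read 30 min after CellTiter-Fluor addition.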

[2] = target: Luciferin 4-monooxygenase (Photinus pyralis) (UniProt P08659); experiment: qHTS assay to identify small molecule inhibitors of firefly luciferase (AID 1224835); further: series mostly up to about 120 µM; nearly all actives have a fitted effect of over 25% in size
Chain of Luciferin 4-monooxygenase (Photinus pyralis) (P08659 whole entry, looked up): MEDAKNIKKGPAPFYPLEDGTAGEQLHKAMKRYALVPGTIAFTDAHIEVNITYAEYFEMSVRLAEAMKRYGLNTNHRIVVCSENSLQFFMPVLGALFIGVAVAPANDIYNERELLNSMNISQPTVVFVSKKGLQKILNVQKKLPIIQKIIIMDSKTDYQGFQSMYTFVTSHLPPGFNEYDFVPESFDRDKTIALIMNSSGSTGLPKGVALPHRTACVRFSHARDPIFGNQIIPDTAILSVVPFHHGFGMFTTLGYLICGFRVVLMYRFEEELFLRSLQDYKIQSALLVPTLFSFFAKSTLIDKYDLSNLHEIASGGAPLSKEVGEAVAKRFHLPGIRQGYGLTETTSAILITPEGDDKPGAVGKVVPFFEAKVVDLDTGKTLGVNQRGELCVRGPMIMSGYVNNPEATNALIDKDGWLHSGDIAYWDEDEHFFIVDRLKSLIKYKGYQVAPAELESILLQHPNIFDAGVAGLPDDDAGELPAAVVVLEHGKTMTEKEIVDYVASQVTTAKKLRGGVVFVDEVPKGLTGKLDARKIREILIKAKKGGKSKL
Summary of the method: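 Inhibition of purified Photinus luciferase is measured by luminescence. Substrate levels (D-luciferin, ATP) sit at their KM values. Each compound is tested in a concentration series.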

[3] = qHTS assay to identify small molecule agonists of the constitutive androstane receptor (CAR) signaling pathway - cell viability counter screen (AID 1224836); further: series mostly up to about 92 µM; nearly all actives have a fitted effect of over 45% in size
Summary of the method: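 Counter screen multiplexed with the CAR reporter readout: HepG2 cells co-transfected with hCAR and the CYP2B6-2.2kb construct receive a 15-concentration compound series and 0.75 uM PK11195 (final), then CellTiter-Fluor fluorescence is read after 23 h.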

[4] = qHTS assay to identify small molecule antagonists of the constitutive androstane receptor (CAR) signaling pathway - cell viability counter screen (AID 1224837); further: series mostly up to about 92 µM; nearly all actives have a fitted effect of over 45% in size
Summary of the method: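 CITCO at 50 nM final was added alongside compounds (15 concentrations) to double-stable hCAR/CYP2B6-2.2kb HepG2 cells. Following 23 hr at 37 C, cell viability was quantified by CellTiter-Fluor fluorescence intensity.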

[5] = qHTS assay to identify small molecule antagonists of the estrogen related receptor signaling pathway with the pleiotropic PPARgamma coactivator (PGC) from Tox21 10K library - cell viability counter screen (AID 1224840; active means well fitted cell-killing curve with a large enough effect in the repeat runs, not every such curve was filed as active; further: nearly all actives have a fitted effect of over 40% in size)
Summary of the method: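 Readout: fluorescence intensity from CellTiter-Fluor after 30 min at 37 C/5% CO2. Preceded by 17.5 h treatment of PGC/ERR cells with DMSO-dissolved compounds, added 6 h post-seeding.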

[6] = target: Thyrotropin receptor (Homo sapiens) (UniProt P16473); experiment: qHTS assay to identify small molecule agonists of the thyroid stimulating hormone receptor (TSHR) signaling pathway (AID 1224843; calls by dose curve; further: nearly all actives have a fitted effect of over 45% in size)
Chain of Thyrotropin receptor (Homo sapiens) (P16473 whole entry, looked up): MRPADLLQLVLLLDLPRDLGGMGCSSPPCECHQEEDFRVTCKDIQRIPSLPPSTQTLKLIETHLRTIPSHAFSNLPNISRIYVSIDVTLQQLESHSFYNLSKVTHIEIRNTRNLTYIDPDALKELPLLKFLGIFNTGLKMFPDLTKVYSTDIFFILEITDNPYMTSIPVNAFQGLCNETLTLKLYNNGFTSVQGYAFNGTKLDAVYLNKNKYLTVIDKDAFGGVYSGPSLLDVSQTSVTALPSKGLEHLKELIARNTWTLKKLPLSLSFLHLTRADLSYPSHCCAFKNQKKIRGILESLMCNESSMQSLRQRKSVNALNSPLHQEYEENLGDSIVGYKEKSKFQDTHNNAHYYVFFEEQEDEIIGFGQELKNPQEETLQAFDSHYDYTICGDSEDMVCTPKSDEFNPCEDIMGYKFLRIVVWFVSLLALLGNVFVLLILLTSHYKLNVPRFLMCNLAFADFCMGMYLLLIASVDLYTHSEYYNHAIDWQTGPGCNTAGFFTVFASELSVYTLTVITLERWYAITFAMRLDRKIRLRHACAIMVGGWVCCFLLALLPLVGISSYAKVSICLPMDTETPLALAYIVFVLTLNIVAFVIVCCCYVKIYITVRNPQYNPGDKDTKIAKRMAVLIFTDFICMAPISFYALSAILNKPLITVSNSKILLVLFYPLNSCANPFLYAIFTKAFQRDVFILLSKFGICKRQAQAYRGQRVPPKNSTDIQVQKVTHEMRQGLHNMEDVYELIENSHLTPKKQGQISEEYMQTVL
Summary of the method: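 A cell-based cAMP HTRF format was run in TSHR-transfected HEK293 cells, 800 per well. Treatment: 30 min, room temperature. Detection: 1 h with labelled cAMP and anti-cAMP cryptate. Concentration-response over 15 points, three replicates.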

[7] = qHTS assay to identify small molecule antagonists of the estrogen related receptor signaling pathway with the pleiotropic PPARgamma coactivator (PGC) from Tox21 10K library (AID 1224841; call rule not given here; further: series mostly up to about 92 µM; actives are mostly falling curves and most rising ones were filed inactive; nearly all actives have a fitted effect of over 50% in size)
Summary of the method: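 One-Glo luminescence, measured after half an hour at room temperature, quantified reporter output of PGC/ERR cells. These had been plated at 2,000 per well, incubated 6 h, dosed with compounds in DMSO, then kept 18 h at 37 C.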

[8] = qHTS assay to identify small molecule agonists of the estrogen related receptor signaling pathway with the pleiotropic PPARgamma coactivator (PGC) from Tox21 10K library (AID 1224842); further: nearly all actives have a fitted effect of over 15% in size
Summary of the method: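 Luminescence from One-Glo (30 min, room temperature) measured after PGC/ERR cells had 18 h at 37 C with pinned compound (23 nL in DMSO). Cells had been seeded at 2,000 per well and pre-incubated 6 h.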

[9] = target: Nuclear receptor subfamily 1 group I member 3 (Homo sapiens) (UniProt Q14994); experiment: qHTS assay to identify small molecule antagonists of the constitutive androstane receptor (CAR) signaling pathway (AID 1224838); further: nearly all actives have a fitted effect of over 40% in size
Chain of Nuclear receptor subfamily 1 group I member 3 (Homo sapiens) (Q14994 whole entry, looked up): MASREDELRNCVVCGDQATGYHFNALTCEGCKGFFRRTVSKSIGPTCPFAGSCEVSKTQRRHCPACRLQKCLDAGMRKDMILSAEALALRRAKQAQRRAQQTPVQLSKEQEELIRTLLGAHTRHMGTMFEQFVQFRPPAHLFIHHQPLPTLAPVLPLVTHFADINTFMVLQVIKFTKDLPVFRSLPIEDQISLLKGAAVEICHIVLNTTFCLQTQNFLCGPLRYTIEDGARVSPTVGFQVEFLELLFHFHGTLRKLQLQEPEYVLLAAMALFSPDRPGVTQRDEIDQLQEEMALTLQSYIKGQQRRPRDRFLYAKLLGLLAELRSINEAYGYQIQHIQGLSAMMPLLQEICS
Summary of the method: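 Inhibition of CITCO-driven (50 nM final) CYP2B6 reporter expression is measured in HepG2 cells stably carrying hCAR. Fifteen compound concentrations are applied for 24 h at 37 C, followed by luciferase luminescence.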

[10] = target: Nuclear receptor subfamily 1 group I member 3 (Homo sapiens) (UniProt Q14994); experiment: qHTS assay to identify small molecule agonists of the constitutive androstane receptor (CAR) signaling pathway (AID 1224839); further: series mostly up to about 92 µM; nearly all actives have a fitted effect of over 15% in size
Summary of the method: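 A 15-concentration quantitative screen uses HepG2 cells co-transfected stably with human CAR and CYP2B6-2.2kb reporter. Treatment lasts 24 h with 0.75 uM PK11195 final present; ONE-Glo luminescence is the signal.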

Measured: Potency

CC1CC(=O)O1 (stereo not drawn)
inactive: [1] | [2] | [3] | [4] | [5] | [6]

CN(C)P(=O)(N(C)C)N(C)C
inactive: [1] | [2] | [3] | [4] | [5] | [7] | [8]

CCOP(=S)(OCC)OP(=S)(OCC)OCC
inactive: [1] | [3] | [4] | [9] | [10] | [5] | [7] | [8]

Cc1cc(Cl)ccc1N=CN(C)C
inactive: [1] | [2] | [3] | [4] | [7] | [8] | [6]
